POLI inh – inhibitors of human DNA polymerase iota; Potency, µM (doses to about 115 µM), hits mostly inhibitors; 1% of 390,000 active; Pol iota fluorescent replication assay, 10 min; Q9UNA4
Target sequence (Q9UNA4 whole entry, looked up): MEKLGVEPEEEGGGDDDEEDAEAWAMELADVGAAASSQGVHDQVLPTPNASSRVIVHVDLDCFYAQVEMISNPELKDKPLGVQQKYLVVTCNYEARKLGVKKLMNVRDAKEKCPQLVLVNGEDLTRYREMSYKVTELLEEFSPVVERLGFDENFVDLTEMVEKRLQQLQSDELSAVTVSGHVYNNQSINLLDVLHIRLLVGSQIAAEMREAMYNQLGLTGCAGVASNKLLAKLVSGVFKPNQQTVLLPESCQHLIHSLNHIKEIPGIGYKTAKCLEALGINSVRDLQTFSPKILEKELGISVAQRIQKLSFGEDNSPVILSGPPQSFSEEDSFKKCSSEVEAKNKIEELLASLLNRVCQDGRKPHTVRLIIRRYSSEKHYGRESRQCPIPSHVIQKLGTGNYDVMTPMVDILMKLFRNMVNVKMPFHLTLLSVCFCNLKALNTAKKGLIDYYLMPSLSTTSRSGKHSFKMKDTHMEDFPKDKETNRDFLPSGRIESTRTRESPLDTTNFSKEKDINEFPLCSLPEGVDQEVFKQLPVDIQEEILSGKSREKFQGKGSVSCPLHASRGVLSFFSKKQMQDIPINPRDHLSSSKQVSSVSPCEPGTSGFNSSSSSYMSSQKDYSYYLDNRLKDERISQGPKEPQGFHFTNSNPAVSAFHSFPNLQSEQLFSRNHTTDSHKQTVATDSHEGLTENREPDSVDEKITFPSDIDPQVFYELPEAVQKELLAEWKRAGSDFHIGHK
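Pol iota at 10 nM preincubated 15 min with compounds at room temperature; reaction started with fluorescent substrate, 50 nM final. Fluorescence read kinetically at 0 and 10 min; buffer-only wells as negative control.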
Pol eta inh – inhibitors of human DNA polymerase eta; Q9Y253; recombinant Pol eta, fluorescent DNA replication assay; Potency, µM (series often up to 114 µM), actives largely listed as inhibitors; 1.2% of 390,000 active; AID 588591
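Pol eta at 10 nM preincubated with compounds 15 min at room temperature; reaction started with fluorescent substrate (50 nM final) and read kinetically at 0 and 10 min.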
PGK inhibitor – T. brucei PGK inhibition; P07378; PGK/GAPDH coupled, Kinase-Glo luminescence, 60 min; Potency, µM (doses to about 57.5 µM), most hits filed as inhibitors; 0.043% of 380,000 active; AID 602233; further: nearly all actives have a fitted effect of over 60% in size
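Luminescent ATP detection (Kinase-Glo Plus) follows a 60-minute room-temperature incubation, with wells lacking PGK as controls. Buffer: 100 mM TEA (pH 7.6), 5 mM MgCl2, 0.01% Tween-20. Coupling enzyme GAPDH (100 nM final) supplies unstable 1,3-BPG in-well.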
POLK inh – DNA polymerase kappa (human) inhibition. Q9UBT6. Potency, µM (series often up to 107 µM), usual class: inhibitors. 0.53% of 400,000 active. purified Pol kappa, fluorescent DNA synthesis assay, 10 min
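10 nM Pol kappa was preincubated with compounds for 15 min at room temperature. Reaction started with 50 nM (final) substrate. Fluorescence read kinetically at 0 and 10 min.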
Pol beta inh – blocks human DNA polymerase beta activity; P06746; Pol beta primer extension/strand displacement, fluorescence kinetic; Potency, µM (doses to about 114 µM), most hits filed as inhibitors; 1.3% of 340,000 active
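Values derive from four-parameter Hill fits of normalized kinetic data: reads at 0 and 10 min following addition of 50 nM substrate to 10 nM Pol beta preincubated 15 min with compound.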
FEN1 inhibitor – blocks human flap endonuclease 1 | Recombinant FEN1 flap cleavage, fluorescence, 15 min | 0.35% of 390,000 active | AID 588795 | P39748 | Potency, µM (highest dose often 114 µM), most hits filed as inhibitors; further: nearly all actives have a fitted effect of over 65% in size
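Compounds are tested as a concentration series against 10 nM FEN1; after a 15 min room-temperature preincubation, 50 nM substrate starts cleavage, with plate reads at 0 and 15 min. Normalized responses are fitted by a Hill equation.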
Large screens that a line does not name were inactive; ! = not confirmed by another sample. Compounds with a hit are over-represented: about 2.4% of the library has one in this group of screens. The call rests on the fitted dose curve; in most records, active means well fitted curve in the direction sought with a large enough effect; inconclusive means small, poorly fitted or top-dose-only effect, or another doubt; inactive means no such curve, though single readings can be large; an effect the other way counts as inactive or inconclusive.

O=C(O)c1ccc(S(=O)(=O)c2ccc([N+](=O)[O-])cc2[N+](=O)[O-])cc1	POLI inh 1.1µM, Pol eta inh 79µM
O=C(O)CCCN1C(=O)C2C3C=CC(C2C1=O)C1C(=O)N(CCCC(=O)O)C(=O)C31 (configuration not stated)	none
O=C(N/N=C/c1ccncc1)c1ccc(-n2cccc2)cc1	POLI inh 79µM, Pol beta inh 40µM
CCOc1ccc(C(=O)Nc2ccc3oc(-c4cccc5ccccc45)nc3c2)cc1	POLI inh inconclusive
CCOC(=O)C1=C(C)N(c2ccc(C)c(C)c2)C(=O)/C1=C\c1ccco1	none
Cc1coc2cc3oc(=O)c(CCC(=O)NCCN4CCOCC4)c(C)c3cc12	POLI inh 89µM, POLK inh inconclusive
CSc1nc(SCC(=O)NCc2ccco2)c2c3c(sc2n1)CN(C)CC3	Pol eta inh inconclusive (no result: Pol beta inh)
O=C(Nc1nccs1)[C@@H]1CC=C[C@@H]2CCN(C3CCCCC3)C(=O)[C@@H]21	none (no result: Pol eta inh, PGK inhibitor, Pol beta inh)
O=C(O)c1cccc(N/N=C/c2cn(-c3ccccc3)nc2-c2cccs2)c1	Pol eta inh 79.4µM, Pol beta inh inconclusive
NC(=O)c1c(NC(=O)c2ccc([N+](=O)[O-])o2)sc2c1CCCC2	none
C[N+]1(CC(=O)c2ccc(Cl)cc2)CCOCC1	POLI inh inconclusive, POLK inh inconclusive (no result: Pol eta inh, PGK inhibitor, Pol beta inh)
Nc1ncnc2c1nc(Sc1ccc(Cl)cc1)n2[C@H]1OC2COP(=O)(O)O[C@@H]2C1O (some centres not stated)	none (no result: POLI inh, Pol eta inh, PGK inhibitor, Pol beta inh, FEN1 inhibitor)
COc1cccc(C2CC(c3cccs3)=NN2C(=O)CSc2nc3c(cnn3-c3ccc(F)cc3)c(=O)[nH]2)c1OC (configuration not stated)	FEN1 inhibitor 17.8µM
O=C(CCOc1ccccc1)N(Cc1cccnc1)c1nc2c(F)cc(F)cc2s1	none
COCCNc1cc(N2CCN(C3CCCCC3)CC2)c2noc3c2c1C(=O)c1ccccc1-3	none
CCc1ccc(NC(=O)CSc2nc(-c3ccc(C)cc3)nc3c2Cc2c(CO)cnc(C)c2O3)cc1	POLI inh inconclusive, Pol eta inh inconclusive, Pol beta inh 50.1µM
O=Cc1ccc(/C=C2\C=Cc3ccccc32)cc1	none (no result: Pol eta inh, PGK inhibitor, Pol beta inh)
CNc1ccc(C=O)cc1Cl	none (no result: Pol eta inh, PGK inhibitor, Pol beta inh)
Cc1ccc(C(=O)C2=C(O)C(=O)N(Cc3ccco3)C2c2cccc(Br)c2)o1 (configuration not stated)	Pol beta inh 79µM
S=C(Nc1ccc2nsnc2c1)N1CCCCC1	POLI inh 3.5µM
CN(CC(=O)Nc1ccc(Cl)cc1)C(=O)c1cccc(S(=O)(=O)NCc2ccccc2)c1	none
O=C(Nc1ccc2nc(SCC(=O)N3CCCC3)sc2c1)c1cccc(F)c1	none
COCCN(C(=O)c1cc(-c2ccco2)nc2ccccc12)c1c(N)n(Cc2ccccc2)c(=O)[nH]c1=O	POLI inh 17.8µM, Pol eta inh 22.4µM, POLK inh inconclusive, FEN1 inhibitor inconclusive (no result: Pol beta inh)
COc1ccc(NC(=S)NCCCCCC(=O)C[N+](=O)[O-])cc1	POLI inh inconclusive, Pol eta inh 79µM
Cc1cc(O)c2c(c1O)C(=O)[C@]13C(=C2O)C(=O)[C@@H]2[C@@H](O)[C@H]1[C@@H]1[C@H](O)[C@H]3C(=O)C3=C(O)c4c(O)cc(C)c(O)c4C(=O)[C@]312	POLI inh 3.2µM, Pol eta inh 5.6µM, PGK inhibitor inconclusive, POLK inh 3.5µM, FEN1 inhibitor inconclusive (no result: Pol beta inh)
COC(=O)[C@@H]1[C@H]2SC(C)(C)[C@H](C(=O)OC)N2C(=O)N1Cc1cc2ccccc2n1S(=O)(=O)c1ccccc1	none (no result: Pol eta inh, PGK inhibitor, Pol beta inh)
COc1ccc(C(C)=NNc2ccc([N+](=O)[O-])cc2S(=O)(=O)Nc2ccccc2C(=O)O)c(OC)c1	Pol eta inh 45µM (no result: Pol beta inh)
Cc1ccc(N2CCN(C(=O)c3c(C)oc4nc(C)nc(N5CCCC5)c34)CC2)c(C)c1	none
Nc1ncnc2c1nc(Sc1ccc(Cl)cc1)n2[C@H]1OC2COP(=O)(O)O[C@H]2[C@@H]1O (some centres not stated)	none (no result: Pol eta inh, PGK inhibitor, Pol beta inh)
O=C(O)/C(=C\c1ccccc1OC(F)F)c1ccc(-c2ccccc2)cc1	Pol beta inh 56µM
O=C(/C=C/c1ccc(O)cc1)c1ccc(NC2=C(N3CCCCC3)C(=O)c3ccccc3C2=O)cc1	POLI inh 28µM, Pol eta inh inconclusive, Pol beta inh inconclusive
CCOC(=O)c1sc(NC(=O)c2nc3nc(C)cc(C(F)F)n3n2)c(C(=O)OC(C)C)c1C	Pol eta inh 89µM
O=[N+]([O-])c1cccc(N/N=C/c2cc([N+](=O)[O-])ccc2O)c1	POLI inh inconclusive, Pol beta inh inconclusive
COc1ccc(S(=O)(=O)Nc2ccc(O)c3ccccc23)cc1	POLI inh 20µM, FEN1 inhibitor inconclusive
NS(=O)(=O)c1ccc(NC(=O)c2cnn3c2NC(=C2CC2)C=C3C(F)F)cc1	POLI inh inconclusive (no result: Pol eta inh, PGK inhibitor, Pol beta inh)
CCc1ccc(-c2cn3c(n2)sc2cc(C(=O)NCCC4=CCCCC4)ccc23)cc1	none
CCc1ccc(NC(=O)c2ccc3c(c2)C(=O)N(Cc2ccco2)C3=O)cc1	POLI inh inconclusive, Pol eta inh 20µM, POLK inh 50.1µM, Pol beta inh 20µM
Cc1ccc(O)c(NC(=O)c2ccccc2-c2ccccc2C(=O)O)c1	none
CCOc1ccc(NC(=O)CC2C(=O)N(c3ccc(Cl)cc3)C(=O)N2Cc2cccs2)cc1 (configuration not stated)	none
CN(CC(=O)NCCC1=CCCCC1)S(=O)(=O)c1ccc2c(c1)c(=O)n(C)c(=O)n2C	POLI inh 79µM
CC(C)CN(C)c1ccc(/C=C2\C=Cc3ccccc32)cc1	none (no result: Pol eta inh, PGK inhibitor, Pol beta inh)
Cc1cc(OC(C)C(=O)NCC2CCC(C(=O)O)CC2)c2c(C)c(Cc3ccccc3)c(=O)oc2c1 (configuration not stated)	POLI inh 79µM, Pol eta inh inconclusive, FEN1 inhibitor inconclusive
C[C@@H]1O[C@@H](OC[C@H]2O[C@@H](Oc3c(-c4ccc(O)c(O)c4)oc4cc(O)cc(O)c4c3=O)[C@H](O)[C@@H](O)[C@@H]2O)[C@H](O)[C@H](O)[C@H]1O	POLK inh 24µM!, Pol beta inh 8.9µM
Nc1c(Br)cc(/C=C2\C=Cc3ccccc32)cc1Br	none (no result: Pol eta inh, PGK inhibitor, Pol beta inh)
CN(C)CC1CC/C(=C\c2ccc(O)cc2)C1=O (configuration not stated)	POLI inh inconclusive, Pol eta inh inconclusive, FEN1 inhibitor 56µM (no result: Pol beta inh)
